The results in this text go back to PubChem BioAssay (EPA / NIEHS).

Values joined by “and” are separate entries in the source; they are usually repeats but may differ in a detail not shown here. Equal entries are not always repeated. Inconclusive results are not listed. Active and inactive are the calls of the source. How the source made its calls: active means hit-call score of the fitted dose curve at least 0.9, where 1 is the maximum; inconclusive means response in the unintended direction; inactive means score below 0.9.

The first assay deals with DIO3 (gene 1735). The assay can be described thus: CCTE_GLTED_hDIO3: CCTE's human Deiodinase 3 (DIO3) Inhibition Assay, Great Lakes Toxicology and Ecology Division (GLTED) Lab (AID 2284055).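 Further: potency is for inhibition seen as loss of released iodide signal.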 Put shortly:
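Human type 3 deiodinase, expressed via adenovirus system, was exposed to test chemicals for 3 hours in a cell-free format. Released iodide was then determined spectrophotometrically by Sandell-Kolthoff; plates ran in triplicate.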
In the case of `Oc1ccc(C(c2ccc(O)cc2)C(Cl)(Cl)Cl)cc1`, the AC50 was 143 µM (active).

With `S=C(S)NCCNC(=S)S.[Mn+2].[S-]C([S-])=NCCN=C([S-])[S-].[Zn+2]`, the concentration at half-maximal activity (AC50) is 43.6 µM (active).

In the case of `CCOC(=O)C(C)Oc1ccc(Oc2nc3ccc(Cl)cc3o2)cc1` (centres undefined), the half-maximal activity concentration (AC50) was 15.3 µM (active).

`CC(C)CCCCCCc1ccc(O)cc1`: the AC50 is 18.8 µM (active).

In the case of `CC(=O)S[C@@H]1CC2=CC(=O)CC[C@]2(C)[C@H]2CC[C@@]3(C)[C@@H](CC[C@@]34CCC(=O)O4)[C@H]12`, the concentration at half-maximal activity (AC50) was 100 µM (active).

With `CCCN(CCC)c1c([N+](=O)[O-])cc(C(F)(F)F)c(N)c1[N+](=O)[O-]`, the AC50 was 21.4 µM (active).

Regarding `CCCCCOC(=O)COc1cc(N2C(=O)C3=C(CCCC3)C2=O)c(F)cc1Cl`, the AC50 is 100 µM (active).

Test system in a further assay: not listed separately
As to the kind of experiment: CCTE_Shafer_MEA_dev_LDH: CCTE's Lactate Dehydrogenase Assay for Cytotoxicity in the Neural Network Formation Assay, Shafer Lab (AID 2284068).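 Further: exposure for twelve days from plating with re-dosing on DIV 5 and 9.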 Put shortly:
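Primary rat cortical neurons were cultured on PEI-coated MEA plates and exposed from plating through day 12, with compound renewed at medium changes on DIV 5 and 9. LDH activity was read spectrophotometrically; loss of signal versus DMSO indicates reduced viability.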
With `Oc1ccc(C(c2ccc(O)cc2)C(Cl)(Cl)Cl)cc1`, the compound was called inactive.

For the compound `S=C(S)NCCNC(=S)S.[Mn+2].[S-]C([S-])=NCCN=C([S-])[S-].[Zn+2]`, the compound was called inactive.

Regarding `S=C([S-])NCCNC(=S)[S-].[Mn+2]`, the outcome was inactive.

For `CCCN(CCC)C(=O)SCC`, the result was inactive.

Take `CC1(C)C(C=C(Cl)Cl)C1C(=O)OCc1cccc(Oc2ccccc2)c1` (centres undefined): the AC50 is 22.6 µM (active) and 9.58 µM (active).

Regarding `CCCCC(CC)CN1C(=O)C2C3C=CC(C3)C2C1=O` (centres undefined), the result was inactive.

Take `O=C(O)c1ccccc1`: the outcome was inactive.

In the case of `COCCO`, the result was inactive.

As to `Cc1nn(C)c(Oc2ccccc2)c1C=NOCc1ccc(C(=O)OC(C)(C)C)cc1`, the AC50 is 2 nM (active).

For `C#CCOC(=O)[C@@H](C)Oc1ccc(Oc2ncc(Cl)cc2F)cc1`, the call was inactive.

`CCCCOCCOCCOCc1cc2c(cc1CCC)OCO2`: the AC50 is 15300 nM (active).

Regarding `CC(C)(c1ccc(O)cc1)c1ccc(O)cc1`, the call was inactive.

Test system in a further assay: not listed separately
As to the kind of experiment: CCTE_Shafer_MEA_acute_AB: CCTE's Alamar Blue Assay for Cytotoxicity in the Neural Acute Assay, Shafer Lab (AID 2284069).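 Further: active compounds lower the viability signal compared with DMSO wells.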 Put shortly:
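Resazurin reduction (CellTiter Blue, 1:6 in fresh medium) read at ex 544/em 590 nm marks viability loss relative to DMSO. Cells: primary rat cortical neuron networks on microelectrode arrays, treated after baseline recording at 13 or 15 days in vitro.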
In general terms: Alamar Blue is a resazurin reagent that responds to reducing activity.
As for `CC(C)(C)[C@@H](O)[C@@H](Cc1ccc(Cl)cc1)n1cncn1`, the compound was called inactive.

Take `O=C(Nc1ccc([N+](=O)[O-])cc1Cl)c1cc(Cl)ccc1O`: the result was inactive.

For the compound `O=C(c1ccccc1)C1CCCCC1`, the outcome was inactive.

On to `CCCCC(CC)CN1C(=O)C2C3C=CC(C3)C2C1=O` (centres undefined), for which the compound was called inactive.

Turning to `O=C(O)c1ccccc1`, the outcome was inactive.

For `N#CSCSc1nc2ccccc2s1`, the result was inactive.

Regarding `O=C(c1ccc(O)cc1O)c1ccc(O)cc1O`, the compound was called inactive.

Regarding `CCNc1nc(N)nc(Cl)n1`, the call was inactive.

As for `Cc1nn(C)c(Oc2ccccc2)c1C=NOCc1ccc(C(=O)OC(C)(C)C)cc1`, the result was inactive.

With `C#CCOC(=O)[C@@H](C)Oc1ccc(Oc2ncc(Cl)cc2F)cc1`, the result was inactive.

For `CC(C)CCCCCCc1ccc(O)cc1`, the result was inactive.

As for `C=CCOC(Cn1ccnc1)c1ccc(Cl)cc1Cl` (centres undefined), the compound was classed as inactive.

On to `COC(=O)c1ccccc1C(=O)O`, for which the compound was classed as inactive.

With `OB(O)O`, the compound was called inactive.

As for `CC(C)(c1ccc(O)cc1)c1ccc(O)cc1`, the compound was classed as inactive.

As a reminder, the AC50 is the midpoint of the concentration-response curve, whichever way the signal moves.
